Assay results as given in PubChem BioAssay (NCATS).
Inconclusive results are not listed. Calls of active or inactive are those of the source. Calls follow the shape of the dose curve; as a rule, active = well fitted inhibition curve with a large enough effect in the signal ratio, with a control signal flat (not every such curve was filed as active); inconclusive = small, poorly fitted or top-dose-only effect, or effect the other way, or a change in a side signal; inactive = no such curve, though single readings can be large or run the other way; the % refers to the signal ratio.

Each compound was assayed against Peroxisome proliferator-activated receptor delta (Homo sapiens) (UniProt Q03181) (assay: qHTS assay for small molecule antagonists of peroxisome proliferator-activated receptor delta signaling (AID 588535)). Details: HEK293T PPARd-UAS-bla, beta-lactamase FRET ratio, 18 h; series mostly up to 76.7 µM; activity change, negative = inhibition: at the top concentration.
From the text: NIH Chemical Genomics Center [NCGC] U.S. Environmental Protection Agency [EPA] National Institutes of Environmental Health Sciences [NIEHS] National Toxicology Program [NTP] NCGC Assay Overview The Peroxisome proliferator-activated receptors (PPARs) are lipid-activated transcription factors of the nuclear receptor superfamily with three distinct subtypes namely PPAR alpha, PPAR delta (also called PPAR beta) and PPAR gamma. All these subtypes heterodimerizes with Retinoid X receptor (RXR) and have different physiological functions. […] This role of PPAR delta implicates the potential use of its ligands in the treatment of metabolic disorders.
NCGC Assay Protocol Summary Using a beta-lactamase reporter-gene under control Peroxisome Proliferator-Activated Receptor delta (PPAR-delta) response element, a cell-based assay [GeneBLAzer (PPAR-delta-UAS-bla assay developed by Invitrogen] was used to measure PPAR-delta ligands signaling. GeneBLAzer PPAR-delta-UAS-bla HEK293T cells were used with assay medium containing 2% charcoal/dextran FBS. The assay was performed in clear bottom black Greiner 1536-well plates. Library compounds were measured for their ability to inhibit the reporter gene activity. Compounds were screened in a titration series in 1536-well format. The fluorescence intensity (405 nm excitation, 460/530 nm emission) was measured using an EnVision plate reader. […] Concentration-response titration points for each compound were fitted to the Hill equation yielding concentrations of half-maximal inhibition (IC50) and maximal response (efficacy) values. qHTS protocol for PPAR-delta beta-lactamase assay in antagonist mode [Step] [Parameter] [Value] [Description] 1. Reagent; 5 uL; 4000 cells/well 2. Incubation; 37 C for 5 hrs 3. Compounds; 23 nL; 0.59 nM to 92 uM 4. […] Incubation; 37 C for 18 hrs 7. Detection reagent; 1 uL of CCF4-dye 8. Incubation; RT for 2 hrs 9. Detection; Fluorescence; Envision plate reader

Chain of Peroxisome proliferator-activated receptor delta (Homo sapiens) (Q03181 whole entry, looked up): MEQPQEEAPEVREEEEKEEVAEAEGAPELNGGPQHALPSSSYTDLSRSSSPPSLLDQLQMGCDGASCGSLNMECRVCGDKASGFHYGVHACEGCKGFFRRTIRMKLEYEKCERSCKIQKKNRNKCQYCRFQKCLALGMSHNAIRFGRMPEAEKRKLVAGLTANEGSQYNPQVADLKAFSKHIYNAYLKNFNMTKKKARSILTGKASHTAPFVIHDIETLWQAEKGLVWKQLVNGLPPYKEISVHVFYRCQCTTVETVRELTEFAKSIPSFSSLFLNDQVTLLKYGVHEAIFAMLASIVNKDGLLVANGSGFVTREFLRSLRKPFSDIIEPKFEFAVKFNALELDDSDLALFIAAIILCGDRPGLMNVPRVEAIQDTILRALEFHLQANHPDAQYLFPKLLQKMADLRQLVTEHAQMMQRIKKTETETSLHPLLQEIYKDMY

SMILES | outcome | activity change, negative = inhibition
CCCC(=O)OC(=O)CCC | inactive | –
COc1ccc(C)cc1N | – | -13.8% (inactive)
C=Cc1cccc(C)c1 | – | -27.4% (inactive)
Cc1c(N)cccc1Cl | – | -15.4% (inactive)
c1c[nH]cn1 | – | -5.32% (inactive)
Brc1cc(Oc2cc(Br)c(Br)c(Br)c2Br)c(Br)c(Br)c1Br | inactive | –
Nc1cc([N+](=O)[O-])ccc1O | inactive | –
Nc1ccc(N)c(Cl)c1 | – | 4.56% (inactive)
COc1ccc([N+](=O)[O-])cc1N | inactive | –
CC(C)OCC1CO1 (stereo not given) | – | -12.3% (inactive)
c1ccc2ncccc2c1 | – | -2.9% (inactive)
C1CCCNCC1 | – | -34.6% (inactive)
O=[N+]([O-])c1cc(Cl)c(Cl)c(Cl)c1Cl | – | 3.86% (inactive)
O=C(O)/C=C/c1ccc(/C=C/C(=O)O)cc1 | – | -28.6% (inactive)
NC(=O)Nc1nc2ccccc2[nH]1 | – | -21.8% (inactive)
c1ccc2c(c1)ccc1ccccc12 | – | -10.7% (inactive)
Cc1cc(-c2ccc(N=Nc3cc(S(=O)(=O)O)c4ccccc4c3N)c(C)c2)ccc1N=Nc1cc(S(=O)(=O)O)c2ccccc2c1N | – | -18.4% (inactive)
Nc1ccc2c(c1)C(=O)c1ccccc1C2=O | – | 6.52% (inactive)
Nc1ccccc1O | – | 2.32% (inactive)
S=C(NC1CCCCC1)NC1CCCCC1 | – | 7.64% (inactive)

SMILES | outcome | activity change, negative = inhibition
Cc1c(C(=O)O)c(O)cc2c1C(=O)c1c(O)c([C@H]3O[C@H](CO)[C@@H](O)[C@H](O)[C@H]3O)c(O)c(O)c1C2=O | – | -1.51% (inactive)
c1ccc(SCCSc2ccccc2)cc1 | – | -8.37% (inactive)
O=[N+]([O-])c1ccc(F)cc1F | – | -14.7% (inactive)
CC(C)COC(=O)COc1cc(Cl)c(Cl)cc1Cl | – | -5.24% (inactive)
Cc1ccc(N)cc1[N+](=O)[O-] | – | -8.47% (inactive)
C=C(C#N)C(=O)OCC | – | -27.9% (inactive)
c1ccc(Nc2cccc3ccccc23)cc1 | inactive | –
CCC(Cl)CC(Cl)C(Cl)C(Cl)C(Cl)C(C)Cl (stereo not given) | – | -17.6% (inactive)
CCNC(=S)NCC | – | 14.5% (inactive)
CC(=O)Nc1cccc(C)c1 | – | -1.53% (inactive)
CC(CCC(=O)O)(c1ccc(O)cc1)c1ccc(O)cc1 | inactive | –
CC(=O)OC1CC(C)OC(C)O1 (stereo not given) | inactive | –
OCC(CBr)(CBr)CBr | – | -2.26% (inactive)
CCCCCCc1ccc(-c2ccc(C#N)cc2)cc1 | – | -4.17% (inactive)
CC(C)S | – | 0.0477% (inactive)
Cc1ccc(O)c(N)c1 | – | -24% (inactive)
NC(=O)c1ccc([N+](=O)[O-])cc1 | – | -19.3% (inactive)
Cc1ccc2ccc3cccc4ccc1c2c34 | – | -11% (inactive)
CCCCCCCCC1CO1 (stereo not given) | – | -14.6% (inactive)
O=CC(=O)c1ccccc1 | – | -19.7% (inactive)
